The whole screen tested about 2,000 compounds, of which about 250 (12%) were called active. Cut-off read from the data, not from the text of the source: active = hERG blockade below about -20% or above about 20%; inactive = in between. For the sample, actives were picked, then their nearest neighbours and some compounds at random.
target: Voltage-gated inwardly rectifying potassium channel KCNH2 (Homo sapiens) (UniProt Q12809); test: KCNH2 potassium channel function modulators, cell-based (AID 376); settings: hERG-expressing cells, channel activity single-concentration screen; concentration not given here;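 note: 0% = buffer alone and 100% = reference blocker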
Sequence (Q12809 whole entry, looked up): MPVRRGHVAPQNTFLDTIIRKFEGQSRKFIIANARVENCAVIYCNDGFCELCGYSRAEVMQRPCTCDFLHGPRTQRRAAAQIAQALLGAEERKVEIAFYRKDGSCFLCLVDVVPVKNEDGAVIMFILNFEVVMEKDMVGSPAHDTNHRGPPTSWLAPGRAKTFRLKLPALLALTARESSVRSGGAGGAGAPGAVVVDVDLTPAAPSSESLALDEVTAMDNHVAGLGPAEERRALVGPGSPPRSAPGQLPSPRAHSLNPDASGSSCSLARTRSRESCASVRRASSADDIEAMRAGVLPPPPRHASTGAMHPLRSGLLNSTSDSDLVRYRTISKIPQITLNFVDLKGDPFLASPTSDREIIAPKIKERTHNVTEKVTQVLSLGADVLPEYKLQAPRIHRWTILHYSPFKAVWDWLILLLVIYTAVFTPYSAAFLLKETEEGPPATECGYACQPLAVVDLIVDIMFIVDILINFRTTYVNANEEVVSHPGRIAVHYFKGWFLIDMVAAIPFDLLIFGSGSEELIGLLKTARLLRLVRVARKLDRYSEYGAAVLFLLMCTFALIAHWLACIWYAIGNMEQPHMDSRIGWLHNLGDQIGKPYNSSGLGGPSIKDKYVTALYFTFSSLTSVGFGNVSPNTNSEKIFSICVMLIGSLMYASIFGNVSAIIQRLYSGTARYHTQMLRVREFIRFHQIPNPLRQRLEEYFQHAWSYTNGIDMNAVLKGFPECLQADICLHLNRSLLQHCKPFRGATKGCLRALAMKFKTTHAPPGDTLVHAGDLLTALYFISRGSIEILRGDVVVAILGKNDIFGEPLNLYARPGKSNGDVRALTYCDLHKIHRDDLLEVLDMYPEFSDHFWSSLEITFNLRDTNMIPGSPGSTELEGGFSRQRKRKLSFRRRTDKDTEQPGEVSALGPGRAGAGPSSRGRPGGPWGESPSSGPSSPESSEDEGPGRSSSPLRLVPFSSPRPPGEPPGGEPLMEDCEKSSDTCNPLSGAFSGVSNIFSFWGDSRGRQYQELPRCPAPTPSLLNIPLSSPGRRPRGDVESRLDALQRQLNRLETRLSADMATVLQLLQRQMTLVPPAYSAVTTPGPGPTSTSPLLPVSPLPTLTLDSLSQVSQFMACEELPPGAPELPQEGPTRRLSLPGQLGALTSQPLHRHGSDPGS

| SMILES | hERG blockade |
| --- | --- |
| CCn1c2ccccc2c2nnc(NCCCO)nc21 | -5.84% (inactive) |
| Clc1ccc(CSCc2ccc(Cl)cc2Cl)c(Cl)c1 | 5.81% (inactive) |
| OC(C1=CC(=Cc2ccncc2)c2ccccc21)c1ccncc1 (configuration not stated) | 1.87% (inactive) |
| COc1nc(N)nc2c1ncn2C1CC(O)C(CO)O1 (configuration not stated) | 12% (inactive) |
| NS(=O)(=O)c1cc(C(=O)O)c(O)c2ccccc12 | 2.98% (inactive) |
| O=c1ccnc(SCc2ccc(Cl)cc2)[nH]1 | -3.26% (inactive) |
| O=C(O)c1ccc(C(=O)c2ccccc2)c(C(=O)O)c1 | 1.04% (inactive) |
| COc1ccc2c(c1)N(CCC1CCCCN1C)c1ccccc1S2 (configuration not stated) | 59.1% (active) |
| Cc1cc(=O)[nH]c(N=C(N)Nc2ccc(Cl)cc2)n1 | -17.7% (inactive) |
| NC(N)=NC1C(O)C(O)C(O)C(N=C(N)N)C1O (configuration not stated) | -0.537% (inactive) |
| COc1ccc(C(O)c2ccccn2)cc1 (configuration not stated) | 3.46% (inactive) |
| Nc1cc(S(=O)(=O)O)cc2ccc(S(=O)(=O)O)cc12 | -2.77% (inactive) |
| CC12CCC(O)CC1CCC1C2CCC2(C)C(c3cc(C(F)(F)F)n[nH]3)CCC12 (configuration not stated) | 8.14% (inactive) |
| O=C(O)c1ccc(Oc2nc3ccccc3s2)cc1 | 1.79% (inactive) |
| CC(=O)CC(=O)Nc1ccc2ccccc2c1 | 2.34% (inactive) |
| Cc1cc(Cl)nc2ccc(Cc3ccc4nc(Cl)cc(C)c4c3)cc12 | -16.7% (inactive) |
| N=c1sc2ccccc2n1CCS (tested in a mixture with another compound) | 5.15% (inactive) |
| Cn1ncc2c(NCCc3ccccc3)nc(Cl)nc21 | 10% (inactive) |
| OCc1ccncc1.OCc1ccncc1.[Cl][Pt]([Cl])([Cl])[Cl] | 1.38% (inactive) |
| CC(=O)NC(Cc1ccc(O)cc1)C(=O)O (configuration not stated) | -8.5% (inactive) |
| Nc1ccc(S(=O)(=O)NCc2nccs2)cc1 | 17.3% (inactive) |

| SMILES | hERG blockade |
| --- | --- |
| O=C1CC2OCC=C3CN4CCC5(C(=O)O)C(N1)C2C3CC45 (configuration not stated) | -10.2% (inactive) |
| OCCNC1c2cc(Cl)ccc2-c2c(Cl)cc(Cl)cc21 (configuration not stated) | 46.9% (active) |
| CC(C)(C)NCC(O)c1ccc(O)c(CO)n1 (configuration not stated) | -0.947% (inactive) |
| CN(C)CC(C)(C)CN1c2ccccc2Sc2ccccc21 | 22.5% (active) |
| Oc1c(C(Nc2ccccn2)c2ccccc2)ccc2cccnc12 (configuration not stated) | 12.1% (inactive) |
| CC1Oc2ccc(C(=O)CC(C(=O)O)c3ccc4c(c3)OCO4)cc2O1 (configuration not stated) | -27.6% (active) |
| O=C(O)c1ccc(C(=O)c2ccccc2C(=O)O)cc1C(=O)O | 1.52% (inactive) |
| O=C(O)C1C2C=CC(O2)C1C(=O)NCc1cccnc1 (configuration not stated) | 5.66% (inactive) |
| CC1(C)OCC(C2OC(On3nnc4ccc(Cl)cc43)C3OC(C)(C)OC23)O1 (configuration not stated) | 12.7% (inactive) |
| C=C(Br)CN(C)CC(=C)Br | -27.2% (active) |
| COc1ccc(NC(=S)Nc2ccccc2)cc1 | 3.26% (inactive) |
| O=C(O)C=CC(=O)Nc1cccc2c1-c1ccccc1C2=O | -8.93% (inactive) |
| COc1ccc(C(Nc2ncccn2)c2cc3c(cc2O)OCO3)cc1 (configuration not stated) | -20.2% (active) |
| O=C(O)C1CC=CCC1C(=O)Nc1cccc(O)c1 (configuration not stated) | 7.36% (inactive) |
| CN(C)CCC=C1c2ccccc2Sc2ccc(Cl)cc21 | 66.2% (active) |
| O=C(O)c1ccc(C(=O)O)c(C(=O)Nc2ccc3c(c2)Cc2ccccc2-3)c1 | -3.35% (inactive) |
| N#CC(=NCCO)C1=C(O)c2ccccc2C1=O | -3.02% (inactive) |
| C[N+]1(C)CCc2cc(O)c(O)cc2C1Cc1ccc(O)c(O)c1 (configuration not stated) | -10.5% (inactive) |
| O=C(O)c1nn(-c2ccccc2-c2n[nH]c(=O)[nH]c2=O)c(=O)[nH]c1=O | 7.69% (inactive) |
| COc1ccc(OC)c(-c2cc(C(=O)O)c3cc4ccccc4cc3n2)c1 | -16.1% (inactive) |
| O=[N+]([O-])c1ccc2c(c1)S(=O)c1ccccc1-2 (configuration not stated) | 13.4% (inactive) |

| SMILES | hERG blockade |
| --- | --- |
| FC(F)(F)c1cccc(-c2nc3nc(Cl)c(Cl)nc3[nH]2)c1 | -24% (active) |
| CN(C)CCNS(=O)(=O)N(C)C | 6.32% (inactive) |
| NC(C(=O)O)C(O)c1cnc[nH]1 (configuration not stated) | 2.25% (inactive) |
| Cc1cc2c(SCc3ccccc3Cl)nc(N)nc2nc1C | -7.31% (inactive) |
| CC(=O)Nc1ccc2c(c1)C(=Nc1ccc(C(=O)O)cc1)c1ccccc1-2 | 19.5% (inactive) |
| Nc1cc(S(N)(=O)=O)ccc1SSc1ccc(S(N)(=O)=O)cc1N | -0.877% (inactive) |
| CN(C)S(=O)(=O)c1ccc(Nc2ccc(O)c3c2C(=O)c2c([N+](=O)[O-])ccc(O)c2C3=O)cc1 | 64.1% (active) |
| Cc1cc(C(C)(C)C)cc(CNC2CCCCC2)c1O | -1.49% (inactive) |
| O=[N+]([O-])c1ccc2c(c1)c(S(=O)(=O)O)cc1nonc12 | -6.88% (inactive) |
| O=CNc1ncn[nH]1 | -3.79% (inactive) |
| NC(=S)NN=Cc1c[nH]c2ccccc12 | 9.72% (inactive) |
| O=C1c2ccccc2-c2ccc(N(Cc3ccc(Br)cc3)Cc3ccc(Br)cc3)cc21 | 15.9% (inactive) |
| CN(C)S(=O)(=O)Nc1ccccn1 | 4.55% (inactive) |
| O=C(O)C(=Cc1ccc(O)cc1)c1cccc2ccccc12 | 0.955% (inactive) |
| c1ccc(-c2nnn(CCN3CCCCC3)n2)cc1 | -7.12% (inactive) |
| c1ccc2sc(SCSc3nc4ccccc4s3)nc2c1 | -7.22% (inactive) |
| O=C(O)CCC(=O)c1ccc2ccc3cccc4ccc1c2c34 | -66.6% (active) |
| CCOP1(=O)OCC2OC(n3cnc4c(N)ncnc43)C(O)C2O1 (configuration not stated) | 5.38% (inactive) |
| O=C(O)C1C2CC3C(OC(=O)C31)C2Br (configuration not stated) | 2.45% (inactive) |
| Oc1ccc(Cl)cc1Cc1cc(Cl)cc(Cc2cc(Cl)ccc2O)c1O | 20.3% (active) |
